# BRCA1 expr up: BRCA1 expression activation. MCF7-BRCA1-FFLuc reporter, luminescence, 48 h; response scale: scaled: vehicle 0%, 10 µM genistein 100%. Potency, µM (titrated, usually from 46.1 µM), inactives show top-dose activation, actives largely listed as activators. 1.1% of 380,000 active; also: nearly all actives have a fitted effect of over 80% in size
#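 Luminescence from a BRCA1-driven firefly luciferase in MCF7 cells was the read-out, taken 15 min after substrate addition following 48 h compound exposure at 37 °C. Data were normalized to a 10 microM genistein control and DMSO vehicle.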
# GLP1R cytotox: cytotoxicity in counter-screen for GLP-1R inverse agonists; Potency, µM (doses to about 38.3 µM), for the others: at the highest dose activity change, negative = inhibition, usual class: inhibitors; 0.13% of 410,000 active; HEK293 cAMP-luciferase reporter cells, luminescence, 24 h;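 also: loss of luciferase light is scored as toxicity; % is scaled to controls: 0 for no effect and ±100 for the full control effect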
#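 To flag toxic compounds, the library was rerun on cells for 24 hr at 37 deg C and 5% CO2. Viability-linked luminescence was captured 12 min after adding luciferase detection reagent.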
# GLP1R ag: agonists of human GLP-1 receptor; HEK293 GLP-1R CRE-luciferase, luminescence, 4-6 h; cells express a hypersensitive GLP-1R form; Potency, µM (titrated, usually from 45.6 µM), inactives show at the top dose activation, usual class: activators; 0.007% of 380,000 active; also: % of control where 0% means no effect
# Target sequence (P43220 whole entry, looked up): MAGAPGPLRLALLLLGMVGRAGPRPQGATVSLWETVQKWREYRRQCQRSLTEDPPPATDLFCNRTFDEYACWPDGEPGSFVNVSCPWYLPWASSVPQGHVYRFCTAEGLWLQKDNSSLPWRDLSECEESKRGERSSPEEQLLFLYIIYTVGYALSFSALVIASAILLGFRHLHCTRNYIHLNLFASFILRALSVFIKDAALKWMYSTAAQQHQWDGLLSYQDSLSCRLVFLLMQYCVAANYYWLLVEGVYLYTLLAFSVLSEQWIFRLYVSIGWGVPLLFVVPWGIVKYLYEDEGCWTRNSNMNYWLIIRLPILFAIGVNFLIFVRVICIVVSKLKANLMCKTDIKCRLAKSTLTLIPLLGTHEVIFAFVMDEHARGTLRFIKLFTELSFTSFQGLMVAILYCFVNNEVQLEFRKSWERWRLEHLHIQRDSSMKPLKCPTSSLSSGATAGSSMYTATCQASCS
# GLP1R inv ag: GLP-1 receptor (human) inverse agonism | P43220 | HEK293 GLP-1R CRE-luciferase, luminescence, 24 h; GLP-1R form is constitutively active | Potency, µM (series often up to 38.3 µM), for inactives: top-dose activity change, negative = inhibition, most hits filed as inhibitors | 1.6% of 410,000 active; also: % is scaled to controls: 0 for no effect and ±100 for the full control effect; nearly all actives have a fitted effect of over 55% in size
#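 Cells are plated, allowed 12 hours at 37 deg C, then treated with compounds for 24 hr before luciferase detection reagent is added and luminescence is read after 12 min at room temperature. The HEK293 line carries constitutively active GLP-1R with a cAMP-responsive reporter.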
# Mito fusion act: mitochondrial division inhibition or fusion activation; 0.23% of 320,000 active; Potency, µM (top dose mostly 46.1 µM), for inactives: at the top dose growth rescue (activation), usual class: activators; S. cerevisiae fusion-defective mutant growth rescue, CellTiterGlo 48 h; AID 485298; also: % of control where 0% means no effect; nearly all actives have a fitted effect of over 45% in size
#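 Compounds are tested for their ability to restore growth of mitochondrial fusion-defective yeast strains at non-permissive 37C in YPEG medium over 48 hours. Viability is quantified by luciferase luminescence.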
# Numbers without * were called inactive; ? = inconclusive; . = no result shown; [ ] = remark or other dose. Compounds with a hit are over-represented: about 2.8% of the library has one in this group of screens. Calls follow the shape of the dose curve; as a rule, active = well fitted curve in the direction sought with a large enough effect; inconclusive = small, poorly fitted or top-dose-only effect, or another doubt; inactive = no such curve, though single readings can be large; an effect the other way counts as inactive or inconclusive. Potency is read from the fitted curve at half-maximal effect.
SMILES,BRCA1 expr up,GLP1R cytotox,GLP1R ag,GLP1R inv ag,Mito fusion act
Cc1ccc(NC(=O)CSc2nc(N)cc(=O)[nH]2)cc1S(=O)(=O)N1CCCCC1,20%,-4%,5%,4%,.
COc1cc(N=Nc2ccc3ccccc3c2)ccc1O,5µM*,-12%,20%,?,-28%
Cc1cc(C)c2nc(Cl)c(CN(Cc3ccco3)C(=O)Nc3ccccc3C)cc2c1,-91%,?,27%,?,7.1µM*
COC(=O)c1cc(S(=O)(=O)NCC2CCN(Cc3ccc(C)cc3)CC2)c[nH]1,-4%,-7%,-2%,?,13%
CC1CCc2sc(C(=O)NC3CCN(Cc4ccccc4)CC3)cc2C1 (configuration not stated),-14%,?,3%,?,27%
O=C(N[C@@H](Cc1c[nH]c2ccccc12)C(=O)O)c1ccc(Cl)cc1,-13%,-13%,0%,8%,-5%
CC(C)C[C@@H](CN1CCCC1CN1C(=S)NC[C@@H]1Cc1ccc(O)cc1)N1C[C@H](Cc2ccc(O)cc2)N(CC2CCCCC2)C1=S (some centres not stated),-79%,?,-1%,11µM*,.
COc1ccccc1Nc1nc(N)nc(CCl)n1,-12%,?,6%,4%,-6%
CCCCCCSc1ccc(-c2nc3ccccn3c2NCCCC)cc1,12%,-19%,11%,?,-16%
CC(C)OC(=O)c1cccc(NC(=O)c2ccccc2)c1,11µM*,-2%,7%,0%,18%
COc1c(Cl)cc(C(=O)Nc2cccc(-c3nc4ccccc4[nH]3)c2)cc1Cl,.,?,.,7.9µM*,.
O=C(NC1CCCCC1)c1ccc2ccccc2c1,3.2µM*,-3%,-5%,-3%,.
C=C(C)CCC(C)N1CCC(n2nccc2NC(=O)CCOc2ccccc2)CC1 (configuration not stated),-3%,-14%,7%,5µM*,-2%
CCc1cccc(CC)c1NC(=O)CO/N=C(\N)CC(=O)NC1CCCCC1,-8%,-2%,6%,-2%,7%
O=C(CN1CCCCC1)Nc1cccc(Cl)c1,8%,-11%,-1%,10%,-5%
Cc1ccc(C)c(Nc2nnc(-c3ccc(C)c(S(=O)(=O)NCC4CCCO4)c3)c3ccccc23)c1 (configuration not stated),.,7%,.,11µM*,.
COc1ccc(S(=O)(=O)N2CCCCC2)cc1NC(=O)COC(=O)c1ccco1,2%,-16%,4%,-10%,.
Cc1nc(N2CCCCC2)c2c(C)c(C(=O)Nc3ccc4c(c3)OCCO4)sc2n1,-72%,-23%,-1%,5.6µM*,?
CCOc1ccc2nc(SCC(=O)Nc3ccc(F)cc3)nc(-c3ccccc3)c2c1,.,1%,.,-13%,.
CCNc1nc(NC(C)C)nc(SCCOC(=O)c2ccccc2)n1,14%,1%,?,10µM*,19%
NS(=O)(=O)c1ccc(N=NN2CCCCC2)cc1,10µM*,-3%,9%,2%,0%
CN(C)CC/C=C1\c2ccccc2COc2ccccc21,12%,-10%,-1%,10µM*,-33%
OC(COc1ccccc1)CN(Cc1ccccc1)CC(O)COc1ccccc1 (configuration not stated),-10%,8%,-2%,?,?
COc1ccc(CCNC(=O)C2CCCN2C(=O)Nc2ccc(F)cc2)cc1OC (configuration not stated),1%,-1%,6%,-11%,6%
O=C(Nc1cccc(C(=O)O)c1)/C(=C\c1ccc2c(c1)OCO2)NC(=O)c1ccc(Br)o1,8.9µM*,-9%,-1%,39%,15%
CCN(c1ccccc1)S(=O)(=O)c1ccc(OC)c(NC(=O)Cc2ccc(F)cc2)c1,-33%,-4%,13%,?,7%
O=C(CN(C(=O)c1ccc(Cl)cc1)C1CCCCC1)Nc1ccc(Cl)c([N+](=O)[O-])c1,-86%,5%,0%,?,-2%
C[C@H](c1ccccc1)N1C[C@@H](COCc2ccccc2)Oc2cc(N3CC[C@H](O)C3)ccc2S1(=O)=O,0%,-1%,-2%,?,.
Nc1nc(Cl)c(C=O)c(N2CCCCC2)n1,-3%,-21%,0%,29%,6%
